Measured values as given in PubChem BioAssay (NCATS).
Inconclusive results are not listed. Where a call stands in place of a potency, no number is given. Active and inactive are the calls of the source. Calls follow the shape of the dose curve; as a rule, active = well fitted curve in the direction sought with a large enough effect; inconclusive = small, poorly fitted or top-dose-only effect, or another doubt; inactive = no such curve, though single readings can be large; an effect the other way counts as inactive or inconclusive.

system: not listed separately; assay: Cytometry Cell-Based qHTS for Inhibitors of the mTORC1 Signaling Pathway in MEF cells (AID 2668); settings: mTORC1 pathway readout; series mostly up to 38.3 µM;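 also: Tsc2-/- p53-/- mouse embryonic fibroblasts stably re-expressing wild-type Tsc2; percent cells positive for phospho-rpS6 Ser235/236 relative to propidium iodide stain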
Procedure, shortened: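 MEFs (Tsc2-/-, p53-/- stably expressing WT Tsc2) treated 24 h at 37 degree Celsius, fixed, stained with Alexa-488 anti-phospho-rpS6 Ser235/236 and propidium iodide; Acumen laser scanning. Reported as % positive cells, phospho-S6 normalized to PI.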

Row | Compound | outcome
1 | Nc1ccc(S(=O)(=O)Nc2ccnn2-c2ccccc2)cc1 | inactive
2 | O=c1[nH]cnc2[nH]ncc12 | inactive
3 | Cc1[nH]c(=O)c(C#N)cc1-c1ccc2nccn2c1 | inactive
4 | CCC(C)N(C)C(=O)c1cc2ccccc2c(-c2ccccc2Cl)n1 (centres undefined) | inactive
5 | Cc1cn[nH]c1 | inactive
6 | N[C@@H]1CONC1=O | inactive
7 | Cc1ccc(N(CC2=NCCN2)c2cccc(O)c2)cc1 | inactive
8 | CCN(CC)CCCC(C)Nc1ccnc2cc(Cl)ccc12 (centres undefined) | inactive
9 | CNC[C@H](O)c1cccc(O)c1 | inactive
10 | CCn1cc(C(=O)O)c(=O)c2cc(F)c(N3CCNC(C)C3)c(F)c21 (centres undefined) | inactive
11 | NC[C@H](O)c1ccc(O)c(O)c1 | inactive
12 | Cc1[nH]c(=O)c(C#N)cc1-c1ccncc1 | inactive
13 | NC(=O)c1cnccn1 | inactive
14 | CCCCNc1cc(C(=O)O)cc(S(N)(=O)=O)c1Oc1ccccc1 | inactive
15 | Clc1cccc(Cl)c1NC1=NCCN1 | inactive
16 | NCCCC(N)(C(=O)O)C(F)F (centres undefined) | inactive
17 | c1ccc([C@H]2CN3CCSC3=N2)cc1 | inactive
18 | O=NN(CCCl)C(=O)NCCCl | inactive
19 | CC(C)(C)NCC(O)c1ccc(O)c(CO)c1 (centres undefined) | inactive
20 | NS(=O)(=O)c1cc2c(cc1Cl)NC=NS2(=O)=O | inactive
21 | N=c1nc(N2CCCCC2)cc(N)n1O | inactive
22 | Cc1ccccc1C(OCCN(C)C)c1ccccc1 (centres undefined) | inactive
23 | CCCC(CCC)C(=O)O | inactive
24 | CC(C[N+](C)(C)C)OC(N)=O (centres undefined) | inactive
25 | O=C1CCC(N2C(=O)c3ccccc3C2=O)C(=O)N1 (centres undefined) | inactive
26 | CC(=O)Oc1ccccc1C(=O)O | inactive

system: not listed separately; assay: Validation screen for small molecules that induce DNA re-replication in MCF 10A normal breast cells (AID 463097); settings: MCF 10A cells, DNA re-replication phenotype imaging; series mostly up to 46.1 µM; also: nearly all actives have a fitted effect of over 60% in size
Procedure, shortened: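 MCF 10A cells exposed to compound 48 hr at 37 C, 5% CO2, then Hoechst-stained 40 min. Laser-scanning imaging of nuclear DNA content (405 nm ex, 500-530 nm em); re-replication scored as rise in nuclei with elevated fluorescence intensity.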

Row | Compound | Potency
27 | Nc1ccc(S(=O)(=O)Nc2ccnn2-c2ccccc2)cc1 | inactive
28 | O=c1[nH]cnc2[nH]ncc12 | inactive
29 | Cc1[nH]c(=O)c(C#N)cc1-c1ccc2nccn2c1 | inactive
30 | CCC(C)N(C)C(=O)c1cc2ccccc2c(-c2ccccc2Cl)n1 (centres undefined) | inactive
31 | Cc1cn[nH]c1 | inactive
32 | N[C@@H]1CONC1=O | inactive
33 | Cc1ccc(N(CC2=NCCN2)c2cccc(O)c2)cc1 | inactive
34 | CCN(CC)CCCC(C)Nc1ccnc2cc(Cl)ccc12 (centres undefined) | inactive
35 | CNC[C@H](O)c1cccc(O)c1 | inactive
36 | CCn1cc(C(=O)O)c(=O)c2cc(F)c(N3CCNC(C)C3)c(F)c21 (centres undefined) | inactive
37 | NC[C@H](O)c1ccc(O)c(O)c1 | inactive
38 | Cc1[nH]c(=O)c(C#N)cc1-c1ccncc1 | inactive
39 | NC(=O)c1cnccn1 | inactive
40 | CCCCNc1cc(C(=O)O)cc(S(N)(=O)=O)c1Oc1ccccc1 | inactive
41 | Clc1cccc(Cl)c1NC1=NCCN1 | inactive
42 | NCCCC(N)(C(=O)O)C(F)F (centres undefined) | inactive
43 | c1ccc([C@H]2CN3CCSC3=N2)cc1 | inactive
44 | O=NN(CCCl)C(=O)NCCCl | inactive
45 | CC(C)(C)NCC(O)c1ccc(O)c(CO)c1 (centres undefined) | inactive
46 | NS(=O)(=O)c1cc2c(cc1Cl)NC=NS2(=O)=O | inactive
47 | N=c1nc(N2CCCCC2)cc(N)n1O | inactive
48 | Cc1ccccc1C(OCCN(C)C)c1ccccc1 (centres undefined) | inactive
49 | CCCC(CCC)C(=O)O | inactive
50 | CC(C[N+](C)(C)C)OC(N)=O (centres undefined) | inactive
51 | O=C1CCC(N2C(=O)c3ccccc3C2=O)C(=O)N1 (centres undefined) | inactive
52 | CC(=O)Oc1ccccc1C(=O)O | inactive

target: Ubiquitin carboxyl-terminal hydrolase 2 (Homo sapiens) (UniProt O75604); assay: qHTS Validation Assay for Inhibitors of Ubiquitin-specific Protease USP2a Using CHOP2 as the Reporter (AID 463106); settings: USP2a cleavage of CHOP2 reporter, enzymatic; series mostly up to 38.3 µM
Sequence (O75604 whole entry, looked up): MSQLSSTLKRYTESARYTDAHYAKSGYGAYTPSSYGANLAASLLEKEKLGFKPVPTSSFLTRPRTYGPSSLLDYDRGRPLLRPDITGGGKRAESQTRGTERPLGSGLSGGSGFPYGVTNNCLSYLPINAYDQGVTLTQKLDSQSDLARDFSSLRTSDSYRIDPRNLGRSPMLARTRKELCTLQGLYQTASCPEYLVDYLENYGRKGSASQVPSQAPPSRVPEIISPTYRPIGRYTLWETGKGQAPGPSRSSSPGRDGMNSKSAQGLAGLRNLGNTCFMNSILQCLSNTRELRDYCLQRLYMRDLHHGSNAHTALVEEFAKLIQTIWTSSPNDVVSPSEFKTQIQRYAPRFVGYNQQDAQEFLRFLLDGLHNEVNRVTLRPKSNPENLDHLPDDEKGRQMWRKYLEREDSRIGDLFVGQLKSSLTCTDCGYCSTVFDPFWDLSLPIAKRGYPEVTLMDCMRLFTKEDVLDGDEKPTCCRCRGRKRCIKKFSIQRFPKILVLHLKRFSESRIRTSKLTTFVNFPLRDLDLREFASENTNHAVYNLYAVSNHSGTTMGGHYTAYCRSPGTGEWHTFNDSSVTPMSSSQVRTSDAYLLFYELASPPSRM
Procedure, shortened: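 USP2 core (10 nM final) was preincubated with compound 30 min at RT in pH 8.0 Tris/CaCl2/beta-ME/CHAPS buffer. Ub-CHOP2 and reporter substrate (25 nM final each) were then added, with fluorescence (Ex 485/Em 531) read after 60 min. Data were normalized to NEM full inhibition and fitted to concentration-response curves.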

Row | Compound | outcome
53 | Nc1ccc(S(=O)(=O)Nc2ccnn2-c2ccccc2)cc1 | inactive
54 | O=c1[nH]cnc2[nH]ncc12 | inactive
55 | Cc1[nH]c(=O)c(C#N)cc1-c1ccc2nccn2c1 | inactive
56 | CCC(C)N(C)C(=O)c1cc2ccccc2c(-c2ccccc2Cl)n1 (centres undefined) | inactive
57 | Cc1cn[nH]c1 | inactive
58 | N[C@@H]1CONC1=O | inactive
59 | Cc1ccc(N(CC2=NCCN2)c2cccc(O)c2)cc1 | inactive
60 | CCN(CC)CCCC(C)Nc1ccnc2cc(Cl)ccc12 (centres undefined) | inactive
61 | CNC[C@H](O)c1cccc(O)c1 | inactive
62 | CCn1cc(C(=O)O)c(=O)c2cc(F)c(N3CCNC(C)C3)c(F)c21 (centres undefined) | inactive
63 | NC[C@H](O)c1ccc(O)c(O)c1 | inactive
64 | Cc1[nH]c(=O)c(C#N)cc1-c1ccncc1 | inactive
65 | NC(=O)c1cnccn1 | inactive
66 | CCCCNc1cc(C(=O)O)cc(S(N)(=O)=O)c1Oc1ccccc1 | inactive
67 | Clc1cccc(Cl)c1NC1=NCCN1 | inactive
68 | NCCCC(N)(C(=O)O)C(F)F (centres undefined) | inactive
69 | c1ccc([C@H]2CN3CCSC3=N2)cc1 | inactive
70 | O=NN(CCCl)C(=O)NCCCl | inactive
71 | CC(C)(C)NCC(O)c1ccc(O)c(CO)c1 (centres undefined) | inactive
72 | NS(=O)(=O)c1cc2c(cc1Cl)NC=NS2(=O)=O | inactive
73 | N=c1nc(N2CCCCC2)cc(N)n1O | inactive
74 | Cc1ccccc1C(OCCN(C)C)c1ccccc1 (centres undefined) | inactive
75 | CCCC(CCC)C(=O)O | inactive
76 | CC(C[N+](C)(C)C)OC(N)=O (centres undefined) | inactive
77 | O=C1CCC(N2C(=O)c3ccccc3C2=O)C(=O)N1 (centres undefined) | inactive
78 | CC(=O)Oc1ccccc1C(=O)O | inactive

target: DNA polymerase III PolC-type (Bacillus subtilis (strain 168)) (UniProt P13267); assay: qHTS Validation Assay for the Inhibitors of DNA Replication in Gram-Positive Bacteria (AID 485295); settings: Gram-positive bacterial DNA replication assay; series mostly up to 57.1 µM;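 also: PicoGreen fluorescence of double-stranded DNA made on primed circular M13 template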
Sequence (P13267 whole entry, looked up): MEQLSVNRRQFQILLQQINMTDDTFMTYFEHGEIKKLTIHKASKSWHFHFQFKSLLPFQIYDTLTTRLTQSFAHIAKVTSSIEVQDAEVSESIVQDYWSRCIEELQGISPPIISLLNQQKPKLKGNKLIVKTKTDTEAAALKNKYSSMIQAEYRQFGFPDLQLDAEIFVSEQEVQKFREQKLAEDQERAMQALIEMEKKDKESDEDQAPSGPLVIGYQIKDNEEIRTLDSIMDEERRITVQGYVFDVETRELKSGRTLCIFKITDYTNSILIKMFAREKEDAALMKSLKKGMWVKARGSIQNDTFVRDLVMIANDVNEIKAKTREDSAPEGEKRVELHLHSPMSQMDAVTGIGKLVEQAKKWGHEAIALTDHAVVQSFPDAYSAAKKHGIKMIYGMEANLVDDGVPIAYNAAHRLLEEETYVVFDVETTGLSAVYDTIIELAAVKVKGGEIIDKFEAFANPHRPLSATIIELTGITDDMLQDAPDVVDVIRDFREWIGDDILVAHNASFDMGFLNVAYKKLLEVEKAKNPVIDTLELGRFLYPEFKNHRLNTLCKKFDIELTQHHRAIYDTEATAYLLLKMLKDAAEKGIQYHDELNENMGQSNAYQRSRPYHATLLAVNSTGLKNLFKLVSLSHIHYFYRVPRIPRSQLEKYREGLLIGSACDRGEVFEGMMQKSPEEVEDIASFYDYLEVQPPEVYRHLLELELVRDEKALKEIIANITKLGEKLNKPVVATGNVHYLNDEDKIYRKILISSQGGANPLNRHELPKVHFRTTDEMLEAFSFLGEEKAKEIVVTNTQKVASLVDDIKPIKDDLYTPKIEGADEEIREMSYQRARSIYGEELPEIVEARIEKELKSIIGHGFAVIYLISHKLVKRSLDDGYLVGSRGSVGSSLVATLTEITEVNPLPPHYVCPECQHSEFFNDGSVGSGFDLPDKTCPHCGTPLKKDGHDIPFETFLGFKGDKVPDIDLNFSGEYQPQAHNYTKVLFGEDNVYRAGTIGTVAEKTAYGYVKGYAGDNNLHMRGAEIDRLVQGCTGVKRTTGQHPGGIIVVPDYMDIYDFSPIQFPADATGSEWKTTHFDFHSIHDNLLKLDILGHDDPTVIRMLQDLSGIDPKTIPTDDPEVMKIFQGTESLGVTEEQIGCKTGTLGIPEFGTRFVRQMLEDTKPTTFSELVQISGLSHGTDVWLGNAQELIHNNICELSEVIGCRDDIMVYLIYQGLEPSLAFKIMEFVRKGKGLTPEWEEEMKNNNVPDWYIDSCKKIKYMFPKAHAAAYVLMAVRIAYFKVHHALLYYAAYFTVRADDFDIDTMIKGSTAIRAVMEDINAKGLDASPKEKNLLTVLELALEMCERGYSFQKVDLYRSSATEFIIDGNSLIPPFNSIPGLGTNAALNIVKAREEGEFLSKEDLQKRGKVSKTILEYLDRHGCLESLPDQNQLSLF
Procedure, shortened: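 Reconstituted B. subtilis Pol III holoenzyme (PolC, beta clamp, SSB, primase) preincubated with compound, then M13Gori single-stranded circular template with dNTPs/NTPs added; room temperature reaction. Stopped with EDTA/PicoGreen; dsDNA fluorescence read, EDTA as full-inhibition control.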

Row | Compound | Potency
79 | Nc1ccc(S(=O)(=O)Nc2ccnn2-c2ccccc2)cc1 | inactive
80 | O=c1[nH]cnc2[nH]ncc12 | inactive
81 | Cc1[nH]c(=O)c(C#N)cc1-c1ccc2nccn2c1 | inactive
82 | CCC(C)N(C)C(=O)c1cc2ccccc2c(-c2ccccc2Cl)n1 (centres undefined) | inactive
83 | Cc1cn[nH]c1 | inactive
84 | N[C@@H]1CONC1=O | inactive
85 | Cc1ccc(N(CC2=NCCN2)c2cccc(O)c2)cc1 | inactive
86 | CCN(CC)CCCC(C)Nc1ccnc2cc(Cl)ccc12 (centres undefined) | inactive
87 | CNC[C@H](O)c1cccc(O)c1 | inactive
88 | CCn1cc(C(=O)O)c(=O)c2cc(F)c(N3CCNC(C)C3)c(F)c21 (centres undefined) | inactive
89 | NC[C@H](O)c1ccc(O)c(O)c1 | inactive
90 | Cc1[nH]c(=O)c(C#N)cc1-c1ccncc1 | inactive
91 | NC(=O)c1cnccn1 | inactive
92 | CCCCNc1cc(C(=O)O)cc(S(N)(=O)=O)c1Oc1ccccc1 | inactive
93 | Clc1cccc(Cl)c1NC1=NCCN1 | inactive
94 | NCCCC(N)(C(=O)O)C(F)F (centres undefined) | inactive
95 | c1ccc([C@H]2CN3CCSC3=N2)cc1 | inactive
96 | O=NN(CCCl)C(=O)NCCCl | inactive
97 | CC(C)(C)NCC(O)c1ccc(O)c(CO)c1 (centres undefined) | inactive
98 | NS(=O)(=O)c1cc2c(cc1Cl)NC=NS2(=O)=O | inactive
99 | N=c1nc(N2CCCCC2)cc(N)n1O | inactive
100 | Cc1ccccc1C(OCCN(C)C)c1ccccc1 (centres undefined) | inactive
101 | CCCC(CCC)C(=O)O | inactive
102 | CC(C[N+](C)(C)C)OC(N)=O (centres undefined) | inactive
103 | O=C1CCC(N2C(=O)c3ccccc3C2=O)C(=O)N1 (centres undefined) | inactive
104 | CC(=O)Oc1ccccc1C(=O)O | inactive
